Laboratory results from PubChem BioAssay (NCATS).
Results filed as inconclusive are left out. A number with no mark means an inactive call. The call rests on the fitted dose curve; in most records, active means well fitted cell-killing curve with a large enough effect; inconclusive means small, poorly fitted or top-dose-only effect, or effect the other way; inactive means flat fitted curve, though single readings scatter.

Each molecule was assayed on Tov-21-G (assay: Primary qHTS to identify gynecologic anti-cancer compounds using libraries of approved drugs and bioactive compounds (AID 1345084; further: nearly all actives have a fitted effect of over 55% in size)). Details: Gynecologic cancer cell panel viability, ATPlite luminescence, 48 h; series mostly up to 57.5 µM; activity change, negative = cytotoxicity: at the top concentration.
Summary of the method: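 In this quantitative HTS, cell killing is estimated from loss of ATP-dependent luciferase light. Cells see five compound concentrations over a 48 h exposure.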
On the % scale 0 is the no-effect control and ±100 the full control effect.

Structure (SMILES) | activity change, negative = cytotoxicity
Nc1nnnn1-c1ccccc1 | 2.6%
O=C(O)Cc1ccc(OCCNC[C@H](O)c2ccccc2)cc1 | 7.32%
CO[C@@]1(NC(=O)CSC[C@@H](N)C(=O)O)C(=O)N2C(C(=O)O)=C(CSc3nnnn3C)CS[C@@H]21 | 5.31%
CCOC(=O)OCC/C(SC(=O)OCC)=C(\C)N(C=O)Cc1cnc(C)nc1N | 2.43%
CCCc1c2oc(C(=O)O)cc(=O)c2cc2c(=O)cc(C(=O)O)n(CC)c12 | 7.8%
C[C@H]1NCc2cc(-c3ccc4c(=O)c(C(=O)O)cn(C5CC5)c4c3OC(F)F)ccc21 | 0.796% [at 25.3 µM]
CN1C(=O)CC(C)(c2ccccc2)C1=O (stereo not given) | 3.61%
CC(=O)OC[C@H]1O[C@@H](OC(C)=O)[C@H](OC(C)=O)[C@@H]1OC(C)=O | 7.35%
CC(=O)OCC(=O)[C@@]1(O)CCC2C3CCC4=CC(=O)CC[C@]4(C)C3[C@@H](O)C[C@@]21C (stereo not given in full) | -4.1%
CC(NN)c1ccccc1 (stereo not given) | 3.24% [at 25.3 µM]
CN1CCCN=C1/C=C/c1cccs1 | -3.46%
OCCc1ccccc1 | -9.47%
O=C(CCCl)NCCc1ccccc1 | 3.78%
Cc1oc(-c2ccccc2)nc1CCC(=O)c1ccc(CC2SC(=O)NC2=O)cc1 (stereo not given) | 2.11%
CN=C(N)NC(=O)Nc1c(C)cccc1C | 4.32%
CC(=O)Nc1c(I)c(NC(C)=O)c(I)c(C(=O)O)c1I | 6.48%
CN(C)C(=O)CNC(=O)Cc1ccccc1 | 10.1%
CN1CCCN(C(c2ccccc2)c2ccc(Cl)cc2)CC1 (stereo not given) | -5.27%
Cc1cccc(C)c1NC(=O)c1cc(S(N)(=O)=O)c(Cl)cc1O | 3.88%
O=C(O)Cn1cnnn1 | 1.24%

Structure (SMILES) | activity change, negative = cytotoxicity
Cc1ccc(/C=N/n2c(-c3ccccc3)csc2=S)cc1 | 0.575%
CSc1ccc(/C=C2/C(C)=C(CC(=O)O)c3cc(F)ccc32)cc1 | -0.109%
CCC1(c2cnc[nH]2)Cc2ccccc2C1 | -1.55%
O=C(Nc1ccc(S(=O)(=O)N2CCOCC2)cc1)c1cc(Cl)ccc1NS(=O)(=O)c1ccc(Cl)s1 | -0.118%
CN(C(=O)C(Cl)Cl)c1ccc(OC(=O)c2ccco2)cc1 | 6.64%
O=C1c2ccccc2CCc2ccccc21 | -1.7%
CC(C)OC(=O)c1cc2c(OCC(O)CNC(C)(C)C)cccc2[nH]1 (stereo not given) | -1.74%
O=C(O)c1[nH]n(-c2ccc(S(=O)(=O)O)cc2)c(=O)c1N=Nc1ccc(S(=O)(=O)O)cc1 | 0.861%
O=C(O)CNC(=O)CNC(=O)CNC(=O)CSC(=O)c1ccccc1 | 13.3%
Cc1ccccc1C(=O)N1CC/C(=N\OS(=O)(=O)O)c2ccc(Cl)cc21 | 10.4%
OCCCc1ccccc1 | -1.33%
O=C(CCCCC(=O)Nc1c(I)cc(I)c(C(=O)O)c1I)Nc1c(I)cc(I)c(C(=O)O)c1I | 9.71%
COCCc1ccc(OCC2CO2)cc1 (stereo not given) | -5.75%
O=C1OC2(c3ccccc31)c1cc(I)c(O)c(I)c1Oc1c2cc(I)c(O)c1I | -11.7%
OC(CCCN1CCCCC1)(c1ccccc1)c1ccccc1 | 0.267%
CCCc1ccc(OCC(=O)N2CCN(C(=O)COc3ccc(CCC)cc3OC)CC2)c(OC)c1 | 4.06%
CCCC(=O)O[C@]1(C(=O)COC(=O)CC)CC[C@H]2[C@@H]3CCC4=CC(=O)CC[C@]4(C)[C@H]3[C@@H](O)C[C@@]21C | -2.03% [at 25.3 µM]
CCN1CCN(C(=O)N[C@@H](C(=O)N[C@@H]2C(=O)N3[C@@H]2SC(C)(C)[C@H]3C(=O)O)c2ccccc2)C(=O)C1=O | -3.8%
O=C(O)c1ccccc1Nc1cc(Cl)ccc1C(=O)O | -6.71% [at 25.3 µM]
CCO[C@H](Cc1ccc(OCCc2ccc(OS(C)(=O)=O)cc2)cc1)C(=O)O | 7.82%
